Data from PubChem BioAssay AID624330 (Southern Research Specialized Biocontainment Screening …, 2012).
The campaign covered roughly 340,000 compounds. About 2,100 (0.62%) were called active.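 The calls were made as follows: active = first-screen hits whose inhibition reached a set limit at any dose in the follow-up dose series; inconclusive = inhibition above the set first-screen limit but never retested; inactive = the rest.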 Only a sample is shown. Measured potencies and affinities stand elsewhere.

Molecular target: Rac GTPase-activating protein 1 (Homo sapiens) (UniProt Q9H0H5)
Test: MgcRacGAP GTPase-activating activity inhibitors, confirmation, biochemical, ADP Hunter fluorescence, primary and confirmatory (AID 624330);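 also: fluorescence reports GDP produced by GAP-driven GTP hydrolysis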
Settings: MgcRacGAP-stimulated Rac1 GTP hydrolysis, at 30 µM, stronger effect = higher value, GST-tagged Rac1 F28L mutant substrate

Sequence of Rac GTPase-activating protein 1 (Homo sapiens) (Q9H0H5 whole entry, looked up): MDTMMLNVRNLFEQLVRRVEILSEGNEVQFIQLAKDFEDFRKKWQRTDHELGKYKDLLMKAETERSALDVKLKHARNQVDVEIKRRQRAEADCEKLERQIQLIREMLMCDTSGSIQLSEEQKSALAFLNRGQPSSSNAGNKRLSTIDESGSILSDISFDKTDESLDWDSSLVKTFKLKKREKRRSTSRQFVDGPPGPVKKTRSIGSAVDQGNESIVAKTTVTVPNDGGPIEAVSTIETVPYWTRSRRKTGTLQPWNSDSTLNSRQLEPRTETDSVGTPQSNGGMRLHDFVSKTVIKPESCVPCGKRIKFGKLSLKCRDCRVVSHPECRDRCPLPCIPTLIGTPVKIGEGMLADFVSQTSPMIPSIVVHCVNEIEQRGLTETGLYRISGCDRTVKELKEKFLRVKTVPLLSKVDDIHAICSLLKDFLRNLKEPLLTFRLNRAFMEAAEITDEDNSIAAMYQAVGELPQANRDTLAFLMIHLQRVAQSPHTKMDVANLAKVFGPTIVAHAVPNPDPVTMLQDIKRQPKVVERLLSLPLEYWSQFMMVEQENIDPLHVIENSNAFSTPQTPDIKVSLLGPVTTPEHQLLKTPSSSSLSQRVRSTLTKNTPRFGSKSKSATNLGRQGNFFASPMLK

inhibition, inactive:
C[C@H](NC(=O)C1CC(=O)N(c2ccc3c(c2)OCCO3)C1)C(=O)N1CCCCC1 (stereo partly drawn) 7.93%
CCC(CC)NC(=O)COC(=O)c1cc(Br)ccc1Cl 7.43%
CC(C)NC(=O)CN(Cc1ccc(F)cc1)C(=O)CCC(=O)Nc1ccccn1 4.82%
CC(=O)c1ccc(N=Nc2ccc(C)cc2)cc1 3.59%
COc1ccc(C(C)=O)cc1CN1C(=O)NC2(CCCCCC2)C1=O -0.57%
Cc1ccc(S(=O)(=O)N(C)CCN(C)S(=O)(=O)c2ccc(C)cc2)cc1 6.45%
Cc1cccc(OCC(=O)N(Cc2ccc(F)cc2)C2CCS(=O)(=O)C2)c1C (stereo not drawn) 9.11%
O=C(N/N=C/C(Cl)=C/c1ccccc1)c1ccccn1 2.22%
COc1ccc(-c2csc3nc(C)n(-n4cccc4)c(=O)c23)cc1OC 2.59%
CCCCOC(=O)C1=C(C)Nc2ncnn2C1c1ccc(OCC)c(OC)c1 (stereo not drawn) 4.44%
COC(=O)c1ccc(NC(=S)Nc2ccc3ccccc3c2)cc1 15.3%
COC(=O)c1ccc(NC(=S)Nc2ccccc2)cc1 5.58%
O=C(NNC(=O)C1CC=CCC1)c1ccccc1O (stereo not drawn) -10.1%
O=C(NC(=S)Nc1ccc(F)cc1)C1CCCCC1 6.1%
O=C(Nc1nccs1)C1CC=CCC1 (stereo not drawn) 0.32%
CC(=O)Nc1ccc(NC(=S)NC(=O)C2CCCC2)cc1 9.09%
Cc1nn(Cc2ccccc2)c(C)c1NC(=O)CSc1nnc(-c2cc(Cl)ccc2O)n1C 3.78%
COc1ccccc1-c1nnc(SCC(=O)c2c(N)n(C3CC3)c(=O)[nH]c2=O)o1 4.98%
O=C(CCC1CCCN(C(=O)c2ccc3c(c2)OCO3)C1)NCc1ccc(F)c(F)c1 (stereo not drawn) 6.44%
CCCC(=O)Nc1c(-c2ccccc2)c(=O)c(C)nn1-c1ccccc1 -2.47%
Cc1cccc(NC(=O)CSCc2cc(=O)n3c(C)csc3n2)c1C -9.75%
CCOCCCNC(=O)C(=O)NCCCOCC 6.87%
CCOCCCNCC(=O)NC1(C)C2CCC(C2)C1(C)C (stereo not drawn) 14.5%
CC(NC(=O)CNC(=O)c1cccc(Cl)c1)c1ccccc1 (stereo not drawn) 0.16%
CCCCNc1c(-c2ccc(-c3ccc(C(C)=O)cc3)c(OC)c2)nc2cc(C)ccn12 4.91%
Cc1c(Cc2ccccc2)c(=O)oc2c(C)c(OCC(=O)N[C@@H](Cc3ccccc3)C(=O)O)ccc12 1.68%
C[C@@H]1CN([C@@H](C)CO)C(=O)c2cc(NC(=O)Nc3ccc4c(c3)OCO4)ccc2O[C@H]1CN(C)S(=O)(=O)c1cn(C)cn1 11.5%
COc1ccc2c(c1)CC=C1C2CCC2(C)C(=O)C(=NO)CC12 (stereo not drawn) 5.55%
CC12CCC3C(=CCc4cc(O)ccc43)C1CC(=NO)C2O (stereo not drawn) 27.1%
COc1cc(/C=N/N2C(C)CCCC2C)cc(Br)c1O (stereo not drawn) 10.5%
CCN=c1scc(C)n1/N=C/c1ccc(O)c(O)c1O -35.3%
Cc1nnc(C)n1/N=C/c1cc(Br)cc(Br)c1O 13.7%
COc1cc(/C=N/N2C(=O)CSC2=S)cc(Br)c1O 24.4%
Oc1c(Br)cc(/C=N/n2c(-c3ccccc3)n[nH]c2=S)cc1Br 17.3%
CCc1n[nH]c(=S)n1/N=C/c1cc(Br)c(O)c(OC)c1 14.8%
COc1cc2ncnc(NCc3ccc(F)cc3)c2cc1OC 5.92%
COc1ccc(-n2cnnc2SCC(=O)Nc2cc(C)on2)cc1 0.92%
Cc1nn(-c2nc3ccccc3[nH]2)c(N)c1-c1ccc(Cl)cc1 14.1%
COc1ccc(NC(=O)[C@@H]2CCCN2S(=O)(=O)c2cccc3cccnc23)cc1 7.98%
Cc1c(N2C(=O)CSC2c2ccc(F)cc2)c(=O)n(-c2ccccc2)n1C (stereo not drawn) -1.84%
Cc1cc(C)n(CC(=O)N2N=C(C(F)F)CC2(O)C(F)F)n1 (stereo not drawn) 5.91%
O=C(CC1C[C@H](C(=O)N2CCCCC2)[C@@]2(CCc3ccccc3)c3[nH]c4ccccc4c3CCN2C1=O)NCCc1ccccn1 (stereo partly drawn) 10.2%
COCCCn1c(=S)[nH]c2sc3c(c2c1=O)CCCS3 7.39%
CCn1c(=S)[nH]c2sc3c(c2c1=O)CCCC3 47.9%
Cc1ccc(-n2c(=S)[nH]c3sc4c(c3c2=O)CCc2ccccc2-4)cc1 4.2%
CN(C)CCCn1c(=S)[nH]c2sc3c(c2c1=O)CCCC3 26.2%
CCCn1c(=S)[nH]c2sc3c(c2c1=O)CCCC3 2.13%
C=CCn1c(=S)[nH]c2sc3c(c2c1=O)CCCC3 13.8%
C=CCn1c(=S)[nH]c2sc3c(c2c1=O)CCC3 14.3%
CCOc1ccc(-n2c(=O)[nH]c3sc4c(c3c2=O)CCCC4)cc1 12.1%
COc1ccc(/C(C)=N/NC(=S)Nc2cc(C)ccc2C)cc1 -5.64%
CCOC(=O)C1C(=O)CC(C)(O)C(C(=O)OCC)C1c1ccc([N+](=O)[O-])cc1 (stereo not drawn) 11.4%
COc1ccc(N2CCN(c3nc4cc(C)ccc4cc3C=O)CC2)cc1 2.5%
Cc1ccc(C2=NN(C(=O)CSc3nc4ncc(Cl)cc4[nH]3)C(c3ccco3)C2)cc1 (stereo not drawn) 5.98%
C/C(=N\NC(=O)Cn1cnc2ccccc21)c1cccs1 4.15%
COc1ccc2c3n(nc2c1)CCN=C3c1ccc(C)cc1 4.94%
COc1cccc(-c2cc(C(=O)NC3CCCCC3)no2)c1 6.22%
O=C(NCc1ccccc1)C12CC3CC(CC(Br)(C3)C1)C2 5.84%
O=C1CCN(S(=O)(=O)c2ccccc2)N1 -45.5%
O=C1CCC(=O)N(c2ccccc2)N1 3.91%
Cc1[nH]c(-c2ccc(F)cc2)cc1C(=O)N1CCN(c2cccc(Cl)c2)CC1 21.1%
COC(=O)Cn1ccc(N(C)C)c(C#N)c1=O -1.06%
CCOC(=O)N1CCN(Cc2nc(-c3ccc(Cl)cc3)no2)CC1 0.28%
CC(C)Oc1cccc(C(=O)NC(=S)Nc2ccc(Cl)c(C(=O)O)c2)c1 0.71%
O=C(CCNC(=O)C1CCN(S(=O)(=O)c2ccc(F)cc2)CC1)NCCc1ccc(Cl)cc1 1.71%
CCCN(CC(=O)Nc1ccc(F)c(F)c1F)C(=O)c1ccc2c(=O)n3c(nc2c1)CCC3 1.86%
N#CCCn1cc(CNC2CCC(O)CC2)c2ccccc21 (stereo not drawn) 3.99%
CC1(Cc2cn(CCC#N)c3ccccc23)OCCO1 15.8%
CCCCCC(=O)NC(NC(=S)NC1CCS(=O)(=O)C1)C(Cl)(Cl)Cl (stereo not drawn) 8.9%
Cc1cccc(OCCSc2nc(N)cc(N)n2)c1 25.9%
O=[N+]([O-])c1ccc(C=NNc2ccccc2)cc1 0.7%
O=C(N/N=C/c1ccc[nH]1)c1ccc([N+](=O)[O-])cc1 13.2%
Nc1c(N(CCO)C(=O)C2CCCC2)c(=O)[nH]c(=O)n1Cc1ccccc1 2.35%
Cc1cc(C)cc(NC(=O)C2(c3ccccc3)CC2(Cl)Cl)c1 (stereo not drawn) 8.14%
COc1ccc(/C=N/N2CCN(C3c4ccccc4-c4ccccc43)CC2)cc1O 11.6%
CN(C(=O)CSc1nc2[nH]ncc2c(=O)[nH]1)c1ccccc1 2.08%
Oc1c(Br)cc(Br)cc1C=Nc1ccc2[nH]ncc2c1 17.9%
CC1(C)CC(=O)C(C=Nc2ccc3[nH]ncc3c2)=C(O)C1 6.45%
C=CCOc1ccc(C=Nc2ccc(OC)cc2)c(O)c1 12%
Cc1ccc(O)c(/C=N/NC(=O)c2[nH]ncc2Br)c1 0.98%
Brc1ccc2[nH]ncc2c1 3.94%
COc1cccc(N=Cc2ccc(O)cc2O)c1 8.51%
CCOC(=O)c1nc(NNC(C)=O)sc1C 0.96%
Cc1nc2nc(-c3cccs3)[nH]c2cc1Br 10.5%
Cc1cccc(NC(=O)c2nc(-c3ccccc3)n(-c3ccccc3)n2)c1C 10.4%
Cc1nnc(CN(C)C(=O)CC2C(=O)NCCN2Cc2ccccc2C)o1 (stereo not drawn) -0.43%
Cc1nc(CNS(=O)(=O)c2cc(C)c(C)cc2C)cs1 10.2%
Nc1ccc(SCc2cccnc2)cc1 14%
CC(C)(C)OC(=O)N1CCN(C(=O)c2[nH]cnc2C(=O)Nc2ccc(Cl)cc2)CC1 8.41%
O=C(NCc1cccnc1)C1CCN(S(=O)(=O)c2cccs2)CC1 8.85%
CSc1ccc(S(=O)(=O)Nc2ccc(S(=O)(=O)Nc3ccc(C)cc3)cc2)cc1 8.03%
Cc1ccc(NC(=O)COC(=O)C(NS(=O)(=O)c2ccc(Cl)cc2)C(C)O)cc1 (stereo not drawn) 4.48%
Cc1ccc(S(=O)(=O)Nc2ccc(N(C)S(=O)(=O)c3ccc(C)cc3)cc2)cc1 3.88%
CC(=O)Nc1ccc(S(=O)(=O)N[C@@H](C)C(=O)OCc2ccc(Cl)cc2)cc1 3.47%
CC(=O)N(C)c1ccc(NS(=O)(=O)c2cc(Cl)ccc2Cl)cc1 11.1%
CN(C)c1ccc(S(=O)(=O)c2ccc(Cl)cc2)cc1 -2.71%
CCN(c1ccc(NS(=O)(=O)c2cc(Cl)ccc2Cl)cc1)C(C)C 10.2%
O=S(=O)(Nc1ccncc1)c1ccc(Cl)cc1 2.85%
